Targets with a hit are over-represented here; the source holds about 7,900 in all. About 0.6% of all pairs of compound and target were hits.
Tests used:
Experiment in all cases: log2 fold change, soluble protein after heating vs DMSO (PISA); higher = thermal stabilisation; K562 cells, 10 uM, 30 min; active = over 0.2 and 3.5 SD of the protein, either way, in both replicates (recomputed)
[1] = compound: NC(=O)Nc1cc(-c2cccc(F)c2)sc1C(=O)N[C@H]1CCCNC1
Outline: (§1)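 K562 cells at 2×10^6 cells/mL were given 10 μM compound for 30 min. Aliquots then went through 3 min of heating across 48°C-58°C, were pooled, and were extracted in PBS with 0.5% NP-40 at 4°C, and the supernatant after 21,000xg for 90 min was quantified by TMTpro 16plex LC-MS/MS with channel sums equalised. Thermal stability relative to control samples, from duplicates, is given as log2 fold change.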

[2] = compound: NC(=O)c1cnc(N[C@@H]2CCCC[C@@H]2N)nc1Nc1cccc(-n2nccn2)c1
Outline: as §1

[3] = compound: NC1(c2ccc(-c3nc4ccn5c(=O)[nH]nc5c4cc3-c3ccccc3)cc2)CCC1
Outline: as §1

[4] = compound: NCC(=O)Nc1ccc(-n2nc(C(F)(F)F)cc2-c2ccc3c(ccc4ccccc43)c2)cc1
Outline: as §1

vorinostat = compound: O=C(CCCCCCC(=O)Nc1ccccc1)NO [vorinostat]
Outline: as §1

citarinostat = compound: O=C(CCCCCCNC(=O)c1cnc(N(c2ccccc2)c2ccccc2Cl)nc1)NO [citarinostat]
Outline: as §1

silmitasertib = compound: O=C(O)c1ccc2c(c1)nc(Nc1cccc(Cl)c1)c1ccncc12 [silmitasertib]
Outline: as §1

[5] = compound: O=C1NC(=O)C(c2cnc3ccccn23)=C1c1cn2c3c(cc(F)cc13)CN(C(=O)N1CCCCC1)CC2
Outline: as §1

[6] = compound: c1cc(OCCN2CCCCC2)cc(-c2n[nH]c3ccc(-c4nnc[nH]4)cc23)c1
Outline: as §1

entospletinib = compound: c1cn2cc(-c3ccc4cn[nH]c4c3)nc(Nc3ccc(N4CCOCC4)cc3)c2n1 [entospletinib]
Outline: as §1

entinostat = compound: Nc1ccccc1NC(=O)c1ccc(CNC(=O)OCc2cccnc2)cc1 [entinostat]
Outline: as §1

Measured: log2 fold change

HDAC7 isoform 5 (UniProt Q8WUI4)
UniProt Q8WUI4, sequence (Q8WUI4 whole entry, looked up): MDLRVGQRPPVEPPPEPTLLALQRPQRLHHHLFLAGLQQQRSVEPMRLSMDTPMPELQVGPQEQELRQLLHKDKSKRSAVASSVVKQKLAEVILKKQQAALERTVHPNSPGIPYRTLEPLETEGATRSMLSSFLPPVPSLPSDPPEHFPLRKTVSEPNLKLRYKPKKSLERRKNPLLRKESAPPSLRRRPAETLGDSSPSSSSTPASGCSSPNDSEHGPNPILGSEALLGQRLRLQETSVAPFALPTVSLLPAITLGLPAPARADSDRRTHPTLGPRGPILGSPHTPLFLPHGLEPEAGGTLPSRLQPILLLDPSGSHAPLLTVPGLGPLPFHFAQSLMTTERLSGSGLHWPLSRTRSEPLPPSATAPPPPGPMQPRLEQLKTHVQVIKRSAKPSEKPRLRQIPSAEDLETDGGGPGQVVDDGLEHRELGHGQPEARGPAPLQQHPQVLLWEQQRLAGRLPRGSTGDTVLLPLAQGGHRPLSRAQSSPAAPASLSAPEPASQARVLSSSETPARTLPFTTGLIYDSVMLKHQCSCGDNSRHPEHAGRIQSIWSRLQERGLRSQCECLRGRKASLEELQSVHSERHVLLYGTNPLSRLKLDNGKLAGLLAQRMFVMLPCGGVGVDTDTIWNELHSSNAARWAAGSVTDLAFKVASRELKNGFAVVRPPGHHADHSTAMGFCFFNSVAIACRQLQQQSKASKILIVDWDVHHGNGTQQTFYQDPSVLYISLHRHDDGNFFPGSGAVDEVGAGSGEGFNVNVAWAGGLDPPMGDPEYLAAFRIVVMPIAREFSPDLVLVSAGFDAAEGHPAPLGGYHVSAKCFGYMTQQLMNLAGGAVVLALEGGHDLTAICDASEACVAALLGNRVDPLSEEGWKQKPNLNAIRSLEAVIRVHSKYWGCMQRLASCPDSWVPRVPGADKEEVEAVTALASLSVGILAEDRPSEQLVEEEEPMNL
inactive: [1] 0.009 | [2] 0.123 | [3] 0.188 | [4] -0.036 | vorinostat 0.027 | citarinostat 0.032 | silmitasertib 0.021 | [5] 0.032 | [6] -0.163 | entospletinib -0.024

GOLGA6B (UniProt A6NDN3)
inactive: [1] 0.048 | [3] -0.054 | [4] 0.001 | entinostat 0.007 | vorinostat 0.114 | silmitasertib 0.022 | [5] 0.051

HS1BP3 (UniProt Q53T59)
UniProt Q53T59, sequence (Q53T59 whole entry, looked up): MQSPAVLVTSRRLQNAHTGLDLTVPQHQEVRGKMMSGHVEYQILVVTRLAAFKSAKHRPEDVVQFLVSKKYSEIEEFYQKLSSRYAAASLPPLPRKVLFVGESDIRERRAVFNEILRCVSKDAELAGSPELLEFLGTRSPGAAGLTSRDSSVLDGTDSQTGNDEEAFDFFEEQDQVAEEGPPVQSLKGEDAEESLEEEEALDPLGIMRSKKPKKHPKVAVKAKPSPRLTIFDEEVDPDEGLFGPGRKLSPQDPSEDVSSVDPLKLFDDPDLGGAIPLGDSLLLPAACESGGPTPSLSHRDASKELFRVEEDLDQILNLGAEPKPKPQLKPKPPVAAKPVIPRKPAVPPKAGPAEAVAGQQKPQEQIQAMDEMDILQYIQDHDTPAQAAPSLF
inactive: [1] -0.059 | [2] -0.075 | [4] 0.027 | entinostat -0.05 | citarinostat 0.115 | [5] -0.016 | [6] 0.108 | entospletinib -0.126

GSE1 (UniProt Q14687)
inactive: [4] -0.044

GOLGA8R (UniProt I6L899)
inactive: [2] -0.1 | [4] 0.02 | vorinostat 0.073 | citarinostat 0.09 | [6] 0.006 | entospletinib -0.056

HSPA2 (UniProt P54652)
UniProt P54652, sequence (P54652 whole entry, looked up): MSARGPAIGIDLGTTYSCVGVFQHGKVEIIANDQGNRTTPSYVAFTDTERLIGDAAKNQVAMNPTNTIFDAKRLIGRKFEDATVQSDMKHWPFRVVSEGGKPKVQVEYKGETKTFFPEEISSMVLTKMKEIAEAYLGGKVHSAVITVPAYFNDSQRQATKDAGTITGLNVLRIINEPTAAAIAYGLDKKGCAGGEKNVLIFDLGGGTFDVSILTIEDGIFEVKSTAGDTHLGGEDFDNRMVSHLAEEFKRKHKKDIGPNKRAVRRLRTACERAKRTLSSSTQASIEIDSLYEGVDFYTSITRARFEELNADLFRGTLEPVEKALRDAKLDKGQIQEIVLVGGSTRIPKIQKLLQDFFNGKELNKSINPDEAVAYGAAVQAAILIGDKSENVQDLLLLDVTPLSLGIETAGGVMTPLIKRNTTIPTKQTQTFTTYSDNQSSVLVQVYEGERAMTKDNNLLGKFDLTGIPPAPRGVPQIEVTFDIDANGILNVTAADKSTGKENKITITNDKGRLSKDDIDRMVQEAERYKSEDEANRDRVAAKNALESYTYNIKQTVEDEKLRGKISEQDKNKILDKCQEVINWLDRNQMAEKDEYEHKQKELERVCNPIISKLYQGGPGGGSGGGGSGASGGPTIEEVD
inactive: [1] -0.015 | [2] 0.076 | [3] -0.071 | entinostat -0.039 | silmitasertib 0.006

GBE1 (UniProt Q04446)
UniProt Q04446, sequence (Q04446 whole entry, looked up): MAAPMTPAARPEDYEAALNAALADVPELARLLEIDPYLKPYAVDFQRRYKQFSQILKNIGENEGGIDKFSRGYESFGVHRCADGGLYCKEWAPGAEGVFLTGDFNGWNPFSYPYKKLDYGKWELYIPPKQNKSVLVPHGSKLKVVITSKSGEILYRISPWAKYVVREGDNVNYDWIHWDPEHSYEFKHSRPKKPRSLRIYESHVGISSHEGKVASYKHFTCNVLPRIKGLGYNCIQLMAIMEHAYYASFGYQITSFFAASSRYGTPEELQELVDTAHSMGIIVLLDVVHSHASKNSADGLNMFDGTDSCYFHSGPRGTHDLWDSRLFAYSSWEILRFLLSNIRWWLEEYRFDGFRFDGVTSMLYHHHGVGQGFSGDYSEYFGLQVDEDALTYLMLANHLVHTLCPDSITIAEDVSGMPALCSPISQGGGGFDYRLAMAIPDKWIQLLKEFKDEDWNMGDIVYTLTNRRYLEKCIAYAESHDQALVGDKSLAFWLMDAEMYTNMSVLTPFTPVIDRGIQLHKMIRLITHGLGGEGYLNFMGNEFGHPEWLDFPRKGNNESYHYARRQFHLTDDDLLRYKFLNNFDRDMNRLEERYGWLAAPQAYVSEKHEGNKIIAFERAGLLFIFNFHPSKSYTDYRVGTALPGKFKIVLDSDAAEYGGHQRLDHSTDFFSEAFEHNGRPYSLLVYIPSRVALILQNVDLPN
inactive: [2] -0.11 | [3] -0.214 | [4] -0.07 | citarinostat 0.09 | silmitasertib 0.031 | [5] -0.049 | [6] -0.057 | entospletinib 0.039

GSTT1 (UniProt P30711)
UniProt P30711, sequence (P30711 whole entry, looked up): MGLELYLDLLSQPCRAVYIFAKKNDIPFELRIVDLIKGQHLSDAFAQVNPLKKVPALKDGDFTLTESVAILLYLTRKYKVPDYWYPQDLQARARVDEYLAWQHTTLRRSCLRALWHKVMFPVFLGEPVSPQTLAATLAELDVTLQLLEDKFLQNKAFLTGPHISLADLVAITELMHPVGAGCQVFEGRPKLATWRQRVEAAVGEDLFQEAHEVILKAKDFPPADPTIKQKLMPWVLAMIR
inactive: [2] 0.012 | [3] 0.03 | [4] 0.08 | vorinostat -0.022 | citarinostat -0.018 | silmitasertib -0.074 | [5] 0.019 | [6] -0.012 | entospletinib 0.013

H3-3A (UniProt P84243)
inactive: [1] 0.072 | [3] -0.095 | [4] -0.096 | entinostat 0.104 | citarinostat 0.157 | silmitasertib -0.046 | [6] 0.028 | entospletinib -0.131

FUNDC1 (UniProt Q8IVP5)
UniProt Q8IVP5, sequence (Q8IVP5 whole entry, looked up): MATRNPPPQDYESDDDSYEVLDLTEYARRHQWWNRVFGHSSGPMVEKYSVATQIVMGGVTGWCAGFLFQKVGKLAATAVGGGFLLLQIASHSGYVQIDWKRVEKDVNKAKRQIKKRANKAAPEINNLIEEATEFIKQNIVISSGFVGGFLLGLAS
inactive: [1] -0.058 | [3] -0.104 | entinostat 0.01 | silmitasertib 0.055

IGF2 isoform 3 (UniProt P01344)
inactive: [4] -0.004

FASTKD1 (UniProt Q53R41)
inactive: [1] 0.046 | [2] -0.014 | [4] 0.033 | entinostat -0.019 | vorinostat 0.018 | citarinostat -0.055 | [5] -0.12 | [6] 0.046 | entospletinib -0.11

FIZ1 (UniProt Q96SL8)
inactive: [1] 0.026 | [3] 0.097 | [4] 0.061 | entinostat -0.257 | vorinostat 0.044 | citarinostat -0.12 | silmitasertib -0.103 | [5] 0.06 | [6] 0.041 | entospletinib 0.042

FAT2 (UniProt Q9NYQ8)
inactive: [3] -0.334 | [4] -0.134 | vorinostat 0.068 | citarinostat -0.045 | silmitasertib -0.063 | [5] -0.06 | [6] -0.06 | entospletinib 0.119

GBA2 (UniProt Q9HCG7)
inactive: [1] -0.008 | [2] -0.006 | [3] -0.108 | [4] -0.129 | entinostat -0.023 | citarinostat -0.332 | silmitasertib 0.124 | [5] -0.027 | [6] -0.211 | entospletinib -0.108

FMR1 (UniProt Q06787)
inactive: [1] 0.086 | entinostat -0.106 | vorinostat -0.137 | citarinostat 0.101 | silmitasertib 0.058 | [6] -0.146 | entospletinib 0.01
active: [3] 0.836

FGG (UniProt P02679)
inactive: vorinostat -0.001

IDH3A isoform 2 (UniProt P50213)
inactive: [2] -0.06

HNRNPK isoform 3 (UniProt P61978)
inactive: [1] -0.06 | [3] 0.052 | [4] -0.182 | entinostat 0.023 | vorinostat 0.035 | citarinostat -0.009 | silmitasertib 0.028 | [5] 0.159 | [6] -0.102 | entospletinib 0.003

FBXO9 (UniProt Q9UK97)
inactive: [3] -0.079 | [4] -0.112 | vorinostat 0.109 | citarinostat 0.157 | silmitasertib 0.132 | [6] 0.054 | entospletinib -0.065

HNRNPUL1 (UniProt M0R247)
inactive: [1] -0.056 | [2] -0.629 | entinostat -0.352 | citarinostat -0.227 | [6] -0.014 | entospletinib -0.056

GINS2 (UniProt Q9Y248)
UniProt Q9Y248, sequence (Q9Y248 whole entry, looked up): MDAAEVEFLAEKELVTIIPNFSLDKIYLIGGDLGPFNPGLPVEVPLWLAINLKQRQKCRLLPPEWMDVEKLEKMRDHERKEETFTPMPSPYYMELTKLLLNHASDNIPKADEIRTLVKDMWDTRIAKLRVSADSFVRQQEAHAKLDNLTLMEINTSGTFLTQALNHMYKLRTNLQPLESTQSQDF
inactive: [1] -0.086 | [3] -0.024 | [4] 0.022 | vorinostat -0.01 | citarinostat 0.028 | silmitasertib -0.031 | [5] -0.163 | [6] -0.026 | entospletinib 0.012
active: entinostat 0.533

GGA2 (UniProt Q9UJY4)
inactive: [1] 0.02 | [2] -0.02 | [3] -0.208 | [4] 0.01 | entinostat 0.032 | citarinostat 0.042 | silmitasertib 0.033 | [5] 0.152 | [6] -0.034 | entospletinib -0.117

GREB1 (UniProt Q4ZG55)
inactive: [1] 0.029 | [2] -0.103 | [4] -0.002 | entinostat 0.012 | [5] 0.036

FCHO1 (UniProt O14526)
UniProt O14526, sequence (O14526 whole entry, looked up): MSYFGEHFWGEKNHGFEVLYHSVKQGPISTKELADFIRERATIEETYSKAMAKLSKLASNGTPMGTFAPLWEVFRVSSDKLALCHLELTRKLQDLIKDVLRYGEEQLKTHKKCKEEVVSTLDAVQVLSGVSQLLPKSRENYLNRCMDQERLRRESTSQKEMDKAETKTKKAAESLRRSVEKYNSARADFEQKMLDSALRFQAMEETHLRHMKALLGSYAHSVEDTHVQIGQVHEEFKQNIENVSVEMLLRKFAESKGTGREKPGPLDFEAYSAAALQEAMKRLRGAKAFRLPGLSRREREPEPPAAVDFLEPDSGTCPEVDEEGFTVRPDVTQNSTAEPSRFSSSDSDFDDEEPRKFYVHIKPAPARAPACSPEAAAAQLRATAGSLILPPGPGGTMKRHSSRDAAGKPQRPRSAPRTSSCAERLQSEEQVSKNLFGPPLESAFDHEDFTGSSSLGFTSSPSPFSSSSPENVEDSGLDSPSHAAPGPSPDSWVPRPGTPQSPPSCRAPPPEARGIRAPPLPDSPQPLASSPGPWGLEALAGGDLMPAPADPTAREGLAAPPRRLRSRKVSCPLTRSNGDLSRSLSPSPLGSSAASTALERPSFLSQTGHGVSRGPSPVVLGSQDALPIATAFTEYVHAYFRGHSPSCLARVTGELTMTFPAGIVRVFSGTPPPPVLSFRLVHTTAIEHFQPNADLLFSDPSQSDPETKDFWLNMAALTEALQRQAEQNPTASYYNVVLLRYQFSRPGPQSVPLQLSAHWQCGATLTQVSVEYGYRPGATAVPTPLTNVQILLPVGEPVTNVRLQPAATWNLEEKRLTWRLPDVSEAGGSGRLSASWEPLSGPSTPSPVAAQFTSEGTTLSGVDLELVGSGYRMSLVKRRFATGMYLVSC
inactive: [1] -0.001 | [2] -0.21 | [3] -0.119 | [4] 0.054 | entinostat -0.032 | citarinostat -0.086 | silmitasertib -0.24 | [5] -0.102 | [6] 0.302 | entospletinib -0.059

HBZ, A0A494C057
inactive: [3] -0.022 | citarinostat -0.197 | silmitasertib 0.005 | [6] 0.876 | entospletinib -0.048

HDAC10 (UniProt Q969S8)
inactive: [2] 0.061 | [3] -0.076 | [4] -0.033 | vorinostat 0.208 | citarinostat 0.062 | silmitasertib -0.271 | [6] -0.09 | entospletinib 0.058

FAT1 (UniProt Q14517)
inactive: [1] -0.018 | [3] 0 | [4] -0.075 | entinostat 0.015 | vorinostat -0.04 | silmitasertib 0.176 | [5] -0.051

FCF1 (UniProt Q9Y324)
UniProt Q9Y324, sequence (Q9Y324 whole entry, looked up): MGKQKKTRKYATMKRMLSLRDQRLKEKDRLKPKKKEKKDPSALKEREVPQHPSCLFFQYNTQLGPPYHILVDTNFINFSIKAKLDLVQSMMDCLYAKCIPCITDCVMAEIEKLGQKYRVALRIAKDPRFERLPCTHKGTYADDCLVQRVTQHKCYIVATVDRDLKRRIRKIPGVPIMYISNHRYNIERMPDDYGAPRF
inactive: [1] 0.244 | [3] 0.097 | [4] 0.36 | entinostat 0 | vorinostat -0.045 | citarinostat -0.137 | silmitasertib 0.099 | [5] 0.349 | [6] -0.375 | entospletinib -0.269

HDAC1 (UniProt Q13547)
active: vorinostat 1.79 | citarinostat 1.52
inactive: [1] -0.015 | [2] 0.128 | [3] -0.017 | [4] 0.006 | silmitasertib 0.06 | [5] -0.03 | [6] 0.003 | entospletinib -0.014

GPS2 (UniProt Q13227)
inactive: [1] 0.041 | [3] 0.079 | [4] -0.106 | entinostat -0.015 | citarinostat -0.023 | silmitasertib 0.031 | [5] -0.005 | [6] -0.092 | entospletinib 0.058

HEATR3 (UniProt Q7Z4Q2)
inactive: [1] 0 | [3] -0.248 | [4] -0.103 | entinostat 0.052 | vorinostat -0.017 | citarinostat 0.075 | silmitasertib 0.02 | [5] -0.051 | [6] 0.047 | entospletinib 0

GPNMB (UniProt Q14956)
UniProt Q14956, sequence (Q14956 whole entry, looked up): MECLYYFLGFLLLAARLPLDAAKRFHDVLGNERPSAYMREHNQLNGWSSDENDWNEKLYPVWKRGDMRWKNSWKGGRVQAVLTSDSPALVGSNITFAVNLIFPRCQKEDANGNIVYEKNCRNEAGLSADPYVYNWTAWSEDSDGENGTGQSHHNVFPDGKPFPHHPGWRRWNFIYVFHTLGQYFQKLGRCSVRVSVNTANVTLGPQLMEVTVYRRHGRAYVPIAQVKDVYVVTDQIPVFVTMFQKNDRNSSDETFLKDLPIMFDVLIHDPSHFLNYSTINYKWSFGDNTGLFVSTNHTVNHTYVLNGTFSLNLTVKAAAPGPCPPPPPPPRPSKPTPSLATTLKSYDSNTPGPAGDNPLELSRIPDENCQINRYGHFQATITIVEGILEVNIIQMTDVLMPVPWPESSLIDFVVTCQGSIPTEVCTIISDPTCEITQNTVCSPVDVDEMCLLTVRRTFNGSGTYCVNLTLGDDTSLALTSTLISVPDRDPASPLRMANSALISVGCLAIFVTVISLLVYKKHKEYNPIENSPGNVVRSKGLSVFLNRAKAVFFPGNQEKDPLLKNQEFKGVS
inactive: citarinostat -0.125 | [5] -0.015 | [6] 0.727 | entospletinib 0
